{"source": "PubChem BioAssay"}
{"test": "JC-1 mitochondrial potential readout, lung cancer cells – cell-based, A549, JC-1 fluorescence, basal, 24 h, 100 nL, profiling panel (AID 1138);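 note: A549 lung adenocarcinoma cells under basal conditions with no added stimulus; test concentration not given here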", "details": "higher = more signal"}
{"molecule": "O=C1O[C@H](c2ccccc2)[C@H](c2ccccc2)N2[C@H]1[C@@H](C(=O)Nc1nc3ccccc3s1)[C@]1(C(=O)Nc3ccc(C#CCCO)cc31)[C@H]2c1ccc(OCCO)cc1", "z-score": -2.36}
{"molecule": "C=CCOC(=O)[C@H]1[C@@H]2C(=O)O[C@@H](c3ccccc3)[C@@H](c3ccccc3)N2[C@@H](c2ccc(OCCOC(=O)[C@@H]3C[C@@H]4C(=O)N[C@@H](CCCC[N+](C)(C)C)C(=O)N4[C@@H]3c3ccc(O)cc3)cc2)[C@]12C(=O)Nc1ccccc12", "z-score": -0.849}
{"molecule": "COCCCN1C(=O)[C@@]2(Cc3ccccc31)c1ccccc1C(=O)N(Cc1ccccc1C(F)(F)F)[C@H]2c1ccc(CO)cc1", "z-score": 0.317}
{"molecule": "COc1cc2c(cc1OC)CN(C(=O)[C@@H]1[C@H]3C(=O)O[C@H](c4ccccc4)[C@H](c4ccccc4)N3[C@H](c3ccc(O)cc3)[C@@]13C(=O)Nc1ccc(C#CC4(O)CCCCCC4)cc13)CC2", "z-score": -0.373}
{"molecule": "COCCOC(=O)N1C(=O)[C@@]2(c3ccccc31)[C@H](c1ccccc1OCCO)N1[C@H](c3ccccc3)[C@H](c3ccccc3)OC(=O)[C@H]1[C@@H]2C(=O)Nc1nc2ccccc2s1", "z-score": -1.91}
{"molecule": "C=C[C@H](COC(C)=O)N(C(=O)OC(C)(C)C)S(=O)(=O)c1ccc(Br)cc1", "z-score": 0.671}
{"molecule": "COc1cc(CO)cc(I)c1O[C@H]1C=C(C(=O)NCCO)C[C@@H](N(CCN2CCOCC2)C(=O)C2CCOC2)[C@@H]1O", "note": "(some centres undefined)", "z-score": 1.86}
{"molecule": "COC(=O)[C@@]1(Cc2ccc(F)cc2)[C@H]2c3cc(C(=O)N4CCCC4)n(Cc4ccc(C)o4)c3C[C@H]2CN1C(=O)c1ccccc1", "z-score": 0.821}
{"molecule": "C=CCN1C(=O)[C@]2(O[C@H](CCO)[C@@H]([Si](C)(C)c3ccc(OC)cc3)[C@@H]2C)c2cc(N3C(=O)c4cccc5cccc3c45)ccc21", "z-score": -0.855}
{"molecule": "C=CCN1C(=O)[C@]2(O[C@H](CCO)[C@@H]([Si](C)(C)c3ccc(OC)cc3)[C@@H]2C)c2cc(N3CCCCC3=O)ccc21", "z-score": 0.517}
{"molecule": "CN1C(=O)C2C=CC(C(O)c3ccc(-c4ccccc4)s3)N(N(c3ccccc3)c3ccccc3)C2C1=O", "note": "(centres undefined)", "z-score": 0.767}
{"molecule": "COc1cc(OC)c(C(O)C2C=CC3C(=O)NC(=O)C3N2Nc2ccc(Cl)cc2Cl)cc1Br", "note": "(centres undefined)", "z-score": -0.824}
{"molecule": "CCOC(=O)C[C@H]1[C@H](OC(=O)c2cc3ccccc3oc2=O)[C@@H](NC(=O)Cc2ccc(OC)cc2)c2cc(OCCCO)ccc2N1C(=O)c1ccccc1", "z-score": -1.01}
{"molecule": "COc1ccc(C(O)C2C=CC3C(=O)N(c4ccccc4)C(=O)C3N2Nc2ccccc2F)cc1OCc1ccccc1", "note": "(centres undefined)", "z-score": 0.383}
{"molecule": "CN1C(=O)C2C=CC(C(O)Cc3ccccc3)N(Nc3ccccc3)C2C1=O", "note": "(centres undefined)", "z-score": -0.375}
{"molecule": "O=C1O[C@H](c2ccccc2)[C@H](c2ccccc2)N2[C@H]1[C@@H](C(=O)Nc1nc3ccccc3s1)[C@]1(C(=O)Nc3ccc(C#CC4(O)CCCCCC4)cc31)[C@H]2c1ccc(OCCO)cc1", "z-score": -2.27}
{"molecule": "C[N+](C)(C)CCCC[C@@H]1NC(=O)[C@@H]2C[C@H](C(=O)NCCCCCN)[C@H](c3cccc(OCCO)c3)N2C1=O", "z-score": 0.809}
{"molecule": "CCCCCCC#C[Si](O[C@H](c1ccccc1)c1cn([C@H](CO)Cc2ccccc2)nn1)(C(C)C)C(C)C", "z-score": -0.319}
{"molecule": "COC(=O)[C@@]1(Cc2ccc(F)cc2)[C@@H]2[C@@H](CC(=O)[C@H]2CC(=O)C(=O)N(C)C)CN1C(=O)c1ccccc1", "z-score": 0.432}
{"molecule": "C#CCN(CC=C(C)C)[C@H](CO)c1ccccc1", "z-score": -1.47}
{"molecule": "CCc1oc(CC[C@@H](CO)NC(=O)NCCn2cc(C3(O)CCCCC3)nn2)c(C(=O)OC)c1C(=O)OC", "z-score": -0.0225}
{"molecule": "C#CCN(Cc1ccccc1Br)C(/C=C/c1ccccc1)CO", "note": "(centres undefined)", "z-score": -1.01}
{"molecule": "C#CCNC(=O)[C@H](Cc1ccccc1)NC(=O)CCC(=O)O", "z-score": -0.68}
{"molecule": "C[C@@]1([C@@H](NC(=O)c2ccccc2)c2ccc(-c3ccccc3)cc2)C[C@H]1C1CCCCC1", "z-score": -0.507}
{"molecule": "CC(C)C(=C=CC[C@@H](O)c1ccccc1OCCO)CCO", "z-score": 0.991}
{"molecule": "O=C(c1ccccc1)N1Cc2ccccc2[C@@H]2OC(c3ccc(OCCCO)cc3)=N[C@]2(Cc2ccccc2)C1=O", "z-score": -0.411}
{"molecule": "CC(C)C(CO)N1C(=O)[C@@H]2[C@H]3C(=O)OCC=C[C@H]3OC23C=CCN(C(C)C)C(=O)[C@@H]13", "note": "(some centres undefined)", "z-score": -0.654}
{"molecule": "CN(C)C(=O)[C@@]1(Cc2ccccc2)N=C(c2ccc(OCCCO)cc2)O[C@H]1c1ccccc1N=[N+]=[N-]", "z-score": -0.631}
{"molecule": "C=C/C=C/[C@H]1C(=C)CN([C@@H](Cc2ccccc2)C(=O)OC)[C@@H]1[C@H](O)Cc1ccccc1", "z-score": 0.0936}
